Bioassay records (PubChem BioAssay)
Giardia FBPA inh: Giardia lamblia aldolase inhibition. A8B2U2. purified Giardia FBPA. Potency, µM (series often up to 59.6 µM), without a hit: top-dose activity, negative = inhibition, usual class: inhibitors. actives 0.71% (n = 290,000); note: potency is the fitted concentration of half-maximal effect; % is set by controls: 0 for no effect and ±100 for the full control effect; nearly all actives have a fitted effect of over 55% in size
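Giardia FBPA (40 nM reagent) was preincubated 10 min at RT with compound (up to 57.5 uM final), then substrate plus GAPDH/TPI/NAD/arsenate coupling system with diaphorase/resazurin was added; resorufin fluorescence (525/598 nm) was read after 20 min.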
LmPK inhibitor: blocks Leishmania mexicana pyruvate kinase activity. purified LmPK, Kinase-Glo ATP luminescence, 1 h. Potency, µM (titrated, usually from 57.5 µM), inactives show top-dose activity change, negative = inhibition, most hits filed as inhibitors. actives 0.37% (n = 290,000); note: potency is the fitted concentration of half-maximal effect; % is set by controls: 0 for no effect and ±100 for the full control effect
Target sequence (Q27686 whole entry, looked up): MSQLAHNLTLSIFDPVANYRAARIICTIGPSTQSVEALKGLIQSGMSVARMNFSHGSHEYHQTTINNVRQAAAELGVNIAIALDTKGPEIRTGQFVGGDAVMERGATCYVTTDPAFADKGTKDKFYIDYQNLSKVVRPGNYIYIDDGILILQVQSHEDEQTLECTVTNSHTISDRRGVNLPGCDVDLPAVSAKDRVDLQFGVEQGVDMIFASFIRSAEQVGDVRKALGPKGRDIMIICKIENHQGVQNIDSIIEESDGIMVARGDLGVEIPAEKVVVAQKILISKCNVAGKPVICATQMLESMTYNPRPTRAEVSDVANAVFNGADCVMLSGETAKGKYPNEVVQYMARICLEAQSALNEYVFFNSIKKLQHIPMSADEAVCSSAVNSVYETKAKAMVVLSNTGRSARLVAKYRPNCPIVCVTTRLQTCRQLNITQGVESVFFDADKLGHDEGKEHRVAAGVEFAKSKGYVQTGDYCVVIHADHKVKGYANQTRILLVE
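Pyruvate kinase activity monitored as ATP production (luciferase luminescence). Conditions: 0.1 nM enzyme, 0.5 mM PEP, 0.1 mM ADP, 1 h, RT; normalized against uninhibited and no-enzyme wells.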
Shiga inhibitor: Shiga toxin inhibition; AID 2315; Vero cells, Shiga toxin protein synthesis inhibition reporter; actives 9.2% (n = 290,000); inhibition, % at 38.7 µM; in the data active = inhibition mostly above about 28%, no sharp cut-off; inactive = mostly below about 43%; note: 0% is about no effect
NS1 function inh: influenza NS1 inhibition. Potency, µM (top dose mostly 46.1 µM), for inactives: at the top dose activity, positive = more growth. actives 0.4% (n = 270,000). AID 2326; calls by dose curve; note: potency is the fitted concentration of half-maximal effect; actives are rising curves; nearly all actives have a fitted effect of over 50% in size
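A cell-based growth assay was used: compounds that relieve NS1-induced slow growth of budding yeast raise OD600. Assay medium was yeast nitrogen base with ammonium sulphate and -URA supplement, pH 6.0, with 2% galactose.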
CHX counter: counter-screen hit for Shiga toxin inhibitors, cycloheximide; cell reporter, cycloheximide protein synthesis inhibition counterscreen; max response, %; actives 12% (n = 300,000); AID 2314; in the data active = max response mostly above about 13%, no sharp cut-off; inactive = mostly below about 14%; note: read at 38.3 µM for the half of the compounds with a filed dose; 0% is about no effect
Numbers without * were called inactive; u = inconclusive; x = not tested or not shown; ! = not active in a repeat; [ ] = dose if it differs, or a comment. In the library only some 14% were active in any assay of this set; here they are far more common. Unless noted, calls come from the whole dose curve; as a rule, active = well fitted curve in the direction sought with a large enough effect; inconclusive = small, poorly fitted or top-dose-only effect, or another doubt; inactive = no such curve, though single readings can be large; an effect the other way counts as inactive or inconclusive.

SMILES | Giardia FBPA inh | LmPK inhibitor | Shiga inhibitor | NS1 function inh | CHX counter
CNC(=O)c1nc(C)n(-c2cc(Cl)cc(Cl)c2)n1 | 4% | 0% | -9 | -4% | 4
O=C(O)C1C(c2ccccc2)C(C(=O)OCc2ccco2)C1c1ccccc1 (centres undefined) | 15% | 8% | -3 | 0% | -1
COCCn1c(=O)c(-c2ccc(OC)cc2)nc2cnc(Oc3ccccc3)nc21 | -20% | x | x | x | x
COc1ccc(O)c(CN2CCN(CCCc3ccccc3)C(CCO)C2)c1 (centres undefined) | 8% | 0% | -3 | 2% | 4
Cc1cccc2nc(-c3ccco3)c(Nc3ccccc3)n12 | 0% | 8% | 7 | x | 5
COc1ccnc(CN(C)C(=O)C2CCC(=O)N(Cc3cccc(C(F)(F)F)c3)C2)c1 (centres undefined) | 1% | 7% | -4 | 3% | -3
CCCCN(C)C(=S)Nc1ccc(Oc2ccccc2)cc1 | 0% | 2% | 12 | -9% | 22*
Cc1ccc2oc(C(=O)N3CCC(O)(c4cccc(C(F)(F)F)c4)CC3)c(C)c2c1 | 25% | 4% | 63* | -65% | 43*
O=C(COc1ccc(N2C(=O)c3ccccc3C2=O)cc1)c1ccccc1 | 7% | 1% | -1 | -5% | 12
COc1ccc(-n2c(Cc3cccn3C)nnc2SCC(=O)Nc2ccccc2)cc1 | -2% | 2% | -3 | 6% | -2
CCc1cc(=O)oc2cc(OCc3ccc(C(=O)O)o3)ccc12 | 7% | -8% | 28 | 3% | 15*
Cc1ccc(SCC(=O)NCCC2=CCCCC2)cc1 | 4% | 2% | 38* | -27% | 38*
Cc1cccc(C)c1NC(=O)C1CCCN1S(=O)(=O)c1ccccc1 (centres undefined) | 6% | 1% | -8 | -6% | -3
Cc1cc2ccccc2n1CCNC(=O)c1ccc(Br)o1 | u | 1% | 28* | 3% | 19*
Cc1cc(F)ccc1OC1C=CC(c2ccc3c(c2)OCO3)OC1CO (centres undefined) | -3%[12.9 µM] | x | x | x | x
Cc1ccc2c(c1)-c1cc(C)nn1C(c1ccc3c(c1)OCO3)N2 (centres undefined) | 8% | 4% | 29 | -52% | 16*
CCOc1ccccc1-c1c2cc(O)c(=O)cc-2oc2cc(O)c(O)cc12 | 6.3µM* | -15% | 6 | u | -3
CSc1ccc(-c2nnn(Cc3ccc(C)cc3)n2)cc1 | -1% | 2% | 24 | -8% | 21*
CC(C)[C@@H](OCc1ccccc1)[C@H](C)CO/N=C1/[C@H]2OC2[C@@H](O)[C@H]2[C@H]1CCn1c(=O)n(-c3ccccc3)c(=O)n12 (some centres undefined) | 0%[12.9 µM] | x | x | x | x
C/C(=N\NC(=O)c1cc(Cl)ccc1O)c1ccc(Br)s1 | -6% | -1% | 18 | -4% | 20
O=C(COc1ccccc1N1C(=O)c2ccccc2C1=O)c1ccc(Cl)cc1 | -6% | 2% | 34* | -11% | 20*
CNc1ncc(C(=O)c2ccc(Br)cc2)s1 | 4% | -3% | 81* | -1% | 44*
C#CC(C)(C)NC(=O)c1ccc(-c2ccccc2F)cc1 | -3% | 7% | 64* | -55% | 30*
S=C(NCc1ccccn1)Nc1cccc(Cl)c1 | -14% | 1% | 26 | x | 13*
Fc1ccc(/C=N/NC2=Nc3cccc4cccc2c34)cc1 | -21% | 3% | 81* | 12% | 43*
SMILES | Giardia FBPA inh | LmPK inhibitor | Shiga inhibitor | NS1 function inh | CHX counter
Nc1nonc1C(=O)N/N=C/c1cc(Br)ccc1O | 0% | -3% | 82* | 0% | 32*
COc1ccc(-n2nc3cc(C)c(N)c(Br)c3n2)cc1 | 7.1µM* | u | 128* | -35% | 63*
CC(C)C[C@H](NC(=O)[C@H](Cc1ccccc1)NC(=O)CNC(=O)[C@H](CCC(=O)O)NC(=O)[C@H](CCCNC(=N)N)NC(=O)[C@H](C)NC(=O)[C@H](C)NC(=O)[C@@H](N)CC(=O)O)C(=O)N[C@@H](CC(=O)O)C(=O)N[C@H](C(=O)N[C@@H](CC(C)C)C(=O)N[C@H](C(=O)N[C@H](C(=O)N[C@@H](CC(C)C)C(=O)N[C@@H](Cc1cnc[nH]1)C(=O)N[C@@H](CCCNC(=N)N)C(=O)N[C@@H](C)C(=O)NCC(=O)N[C@@H](C)C(=O)N[C@@H](CCCNC(=N)N)C(=O)O)C(C)C)C(C)C)[C@@H](C)O | -1% | x | 14 | x | -4
Cc1[nH]nc(Nc2ccccc2)c1[N+](=O)[O-] | 3% | -3% | 53 | -21% | 31*
COc1ccc(NC(=O)CC2C(=O)N(c3ccc(Cl)cc3)C(=S)N2NC(=O)c2cccc(F)c2)cc1 (centres undefined) | -7% | 0% | 13 | -9% | 16*
CC(C)c1ccc(NC(=O)C2CCN(S(=O)(=O)c3ccc4c(c3)C(C)(C)C(=O)N4C)CC2)cc1 | -7% | 1% | -11 | 3% | -4
Cc1ccc(CSCC(=O)N2CCN(c3ccccc3)CC2)cc1 | 9% | 0% | 12 | -12% | 7
COC(=O)CSc1nc2ccccn2c(=O)c1C=O | -5% | -4% | 46* | x | 18*
Cc1cccc(C(=O)Nc2cccc3cccnc23)c1 | -7% | -6% | 70* | -65% | 45*
C/C(=N\Nc1cccc([N+](=O)[O-])c1)c1cc(F)ccc1O | 2% | -9% | 109* | 3% | 47*
